Results from PubChem BioAssay.
Activity calls are given as the source filed them.

Legend:
Albumin (Bos taurus) = Albumin (Bos taurus) (UniProt P02769); experiment: bovine serum albumin binders on microarray, profiling panel, artefact control for SMM control protein annotation, biochemical, small-molecule microarray, Alexa647 label, 635/667 nm fluorescence (AID 1118); details: BSA-A647 binding, fluorescence 635 nm, higher = more signal;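 further: score merges 667 nm emission intensity and signal-to-noise per printed compound spot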
[1] = small-molecule microarray binders of probe aXIP, primary screen, biochemical, NeuroSMM set, 635/667 nm fluorescence (AID 1119); details: higher = more signal, called active from +8 up or from −8 down;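 further: probe is the protein aXip251-270 applied at 1 µg/mL to compound-printed slides; binding of probe to printed compounds measured as 667 nm fluorescence plus signal to noise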
[2] = small-molecule binders of probe aNOTCH3, primary screen, biochemical, small-molecule microarray, 635/667 nm fluorescence (AID 1120); details: higher = more signal;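 further: probe is a biotin-tagged antibody raised against NOTCH3 rather than NOTCH3 protein; score merges spot fluorescence near 667 nm with spot signal to noise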
[3] = small-molecule binders of probe aNOTCH2, primary screen, biochemical, small-molecule microarray, 635/667 nm fluorescence (AID 1121); details: higher = more signal;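 further: score merges feature fluorescence read at 667 nm with its signal to noise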
[4] = biological target: Carbonic anhydrase 2 (Homo sapiens) (UniProt P00918); experiment: CAII small-molecule binders, profiling panel, biochemical, small-molecule microarray, Alexa647-labelled CAII (AID 1122); details: CAII-A647 binding fluorescence, higher = more signal
[5] = COS7 lysate on small-molecule microarray, probe aHis, 635 nm (AID 1123); details: COS7 cell lysate, fluorescence, higher = more signal;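 further: z-score combines 667nm fluorescence intensity with signal-to-noise per printed compound spot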
[6] = compound binding in COS7 lysate, probe aLAP1, primary screen, cell lysate, small-molecule microarray (AID 1124); details: probe aLAP1, fluorescence, higher = more signal;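 further: lysate comes from COS7 cells expressing LAP1 and is applied at 0.3 µg/mL; score merges spot fluorescence near 667 nm with signal-to-noise over triplicate slides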
Sam68 (KHDRBS1) = experiment: Sam68 small-molecule binders, primary screen, biochemical, small-molecule microarray, 635 nm fluorescence (AID 1125); details: small-molecule microarray binding, higher = more signal;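 further: score merges 667 nm channel intensity with signal to noise over triplicate slides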
[7] = tested on: Chordin-like protein 2 (CHRDL2); experiment: CHRDL2 small-molecule binders, primary screen, biochemical, small-molecule microarray, 635 nm fluorescence (AID 1126); details: small-molecule microarray binding, fluorescence 635 nm; higher = more signal;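 further: printed compound slides probed with Chrdl2 protein at 4 µg/mL for 1 h at 4 C; score merges 667 nm emission intensity with signal to noise over three replicate slides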
[8] = biological target: Concanavalin-A (Canavalia ensiformis) (UniProt P02866); experiment: ConA small-molecule binders, primary screen, artefact control for SMM control protein annotation, biochemical, small-molecule microarray, Alexa647 label, 635 nm (AID 1127); details: ConA-A647 binding fluorescence, higher = more signal;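 further: z combines 667 nm emission intensity with signal-to-noise across three replicate slides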
Chain of Concanavalin-A (Canavalia ensiformis) (P02866 whole entry, looked up): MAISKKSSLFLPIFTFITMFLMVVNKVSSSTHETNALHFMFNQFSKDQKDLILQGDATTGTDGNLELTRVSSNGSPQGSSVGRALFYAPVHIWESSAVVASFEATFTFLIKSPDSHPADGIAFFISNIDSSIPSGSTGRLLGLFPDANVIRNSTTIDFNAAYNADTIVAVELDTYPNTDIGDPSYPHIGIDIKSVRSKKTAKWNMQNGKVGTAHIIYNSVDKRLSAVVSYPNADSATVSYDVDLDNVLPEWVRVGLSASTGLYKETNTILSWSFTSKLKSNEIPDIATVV

Chain of Albumin (Bos taurus) (P02769 whole entry, looked up): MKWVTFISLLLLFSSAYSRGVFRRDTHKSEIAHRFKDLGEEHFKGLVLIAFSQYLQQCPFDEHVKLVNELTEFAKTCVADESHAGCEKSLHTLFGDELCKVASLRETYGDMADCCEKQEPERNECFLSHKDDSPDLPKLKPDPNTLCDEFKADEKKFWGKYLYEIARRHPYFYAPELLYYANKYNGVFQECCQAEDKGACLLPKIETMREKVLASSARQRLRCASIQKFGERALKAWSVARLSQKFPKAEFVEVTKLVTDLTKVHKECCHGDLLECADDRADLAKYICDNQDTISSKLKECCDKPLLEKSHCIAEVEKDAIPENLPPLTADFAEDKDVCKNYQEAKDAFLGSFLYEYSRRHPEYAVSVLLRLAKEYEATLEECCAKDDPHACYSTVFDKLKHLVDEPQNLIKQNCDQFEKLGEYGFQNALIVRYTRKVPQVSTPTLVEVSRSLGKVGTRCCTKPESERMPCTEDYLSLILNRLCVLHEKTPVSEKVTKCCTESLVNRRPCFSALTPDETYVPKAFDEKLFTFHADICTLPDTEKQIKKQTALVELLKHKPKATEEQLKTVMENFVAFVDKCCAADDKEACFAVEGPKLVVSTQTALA

Row | Compound | composite z-score (Albumin (Bos taurus)) | composite Z-score [1] | composite z-score [2] | composite z-score [3] | composite z-score [4] | composite z-score [5] | composite z-score [6] | composite z-score (Sam68 (KHDRBS1)) | composite z-score [7] | composite z-score [8]
1 | COc1ccc([Si](C)(C)[C@H]2[C@H](CCn3cc([C@H](O)c4ccccc4)nn3)O[C@@]3(C(=O)N(c4ccccc4)c4ccccc43)[C@@H]2C)cc1 | 0.121 | -0.112 (inactive) | -0.0879 | -0.156 | -0.102 | -0.337 | -0.075 | 0.0941 | -0.201 | 0.173
2 | CCCCC(=C=CC[C@@H](O)c1cccc(OCCO)c1)CCO | 0.319 | -0.462 (inactive) | -0.119 | -0.142 | 0.34 | 0.592 | 0.0297 | 0.158 | -0.596 | -0.0305
3 | [N-]=[N+]=NCc1ccccc1C[C@]1(C(=O)N2CCOCC2)N=C(c2ccc(OCCCO)cc2)O[C@H]1c1ccccc1CN=[N+]=[N-] | 0.954 | -0.161 (inactive) | 0.598 | 0.502 | 0.802 | 3.34 | 0.853 | 1.3 | -0.655 | 1.14
4 | C=C(COC)C(=O)CC[C@@H](OC(=O)c1cccnc1)c1cccc(OCCO)c1 | 0.0464 | -0.239 (inactive) | 0.158 | -0.107 | 0.75 | 0.148 | -0.292 | 0.804 | 0.423 | -0.095
5 | COCCOC(=O)N1C(=O)[C@@]2(c3cc(C#CCCO)ccc31)[C@H](c1ccc(O)cc1)N1[C@H](c3ccccc3)[C@H](c3ccccc3)OC(=O)[C@H]1[C@@H]2C(=O)N1CCc2cc(OC)c(OC)cc2C1 | -0.997 | 0.454 (inactive) | 0.341 | 0.305 | 0.345 | 1.48 | 1.07 | 1.32 | 0.789 | 1.06
6 | COC(=O)C1=CC(CCCO)=CC(c2ccc(CN3CCCC3)cc2)N(Cc2sc3ccccc3c2Cl)C=C1C(=O)OC (stereo not given) | 1.05 | 3.3 (inactive) | 0.734 | 0.157 | 0.788 | 2.95 | 0.926 | 1.3 | 0.153 | 1.21
7 | CCCCC(O)C1C=CC2C(=O)NC(=O)C2N1Nc1ccccn1 (stereo not given) | 0.082 | 0.0557 (inactive) | -0.155 | 0.0377 | 0.885 | -0.234 | 0.386 | -1.01 | -0.0858 | 0.344
8 | CN(C)C(=O)[C@@]1(CCS(=O)(=O)c2ccccc2)N=C(c2ccc(OCCCO)cc2)O[C@H]1c1ccccc1N=[N+]=[N-] | 0.856 | -0.288 (inactive) | 0.488 | -0.112 | 0.669 | 2.13 | 0.521 | 1.29 | -0.0717 | 0.972
9 | C#CCN([C@H](/C=C/C1CC1)[C@@H](O)Cc1ccccc1)[C@@H](Cc1ccccc1)C(=O)OC | -0.578 | -0.232 (inactive) | 0.15 | -0.164 | -0.179 | -0.485 | -0.454 | 0.0511 | 0.686 | -0.249
10 | NC(=O)[C@@]1(CCS(=O)(=O)c2ccccc2)COC(c2ccc(OCCCO)cc2)=N1 | 0.336 | -0.823 (inactive) | 0.119 | 0.327 | 0.445 | 0.043 | -0.84 | -0.0922 | -0.536 | 0.411
11 | COc1ccc(CCNC(=O)[C@@]2(Sc3ccc(C)cc3)CC(=O)N(Cc3cc(C(F)(F)F)cc(C(F)(F)F)c3)[C@@H]2c2ccc(CO)cc2)cc1 | -0.391 | -0.669 (inactive) | -0.352 | 0.118 | 0.711 | 1.16 | 0.538 | -1.13 | -2.73 | -3.06
12 | CC(C)C[C@H]1NC(=O)[C@@]23C(=O)N[C@@H](Cc4ccccc4)C2[C@H](C)[C@@]2(C)O[C@H]2C3/C=C/C/C=C\CNC(=O)[C@@H]2CCCN2C1=O (stereo not given in full) | 0.773 | 0.119 (inactive) | 0.0694 | -0.176 | 0.725 | 1.23 | 0.145 | 0.975 | 0.293 | 0.276
13 | COCCOC(=O)N1C(=O)[C@@]2(c3ccccc31)[C@H](C(N)=O)[C@H]1C(=O)O[C@H](c3ccccc3)[C@H](c3ccccc3)N1[C@@H]2c1ccc(OCCO)cc1 | 0.787 | 1.32 (inactive) | -0.0055 | -0.123 | 0.508 | 1.74 | 0.103 | 1.31 | 0.33 | 1.15
14 | CN1C(=O)C2C(C1=O)C1C=C(c3ccc(CO)cc3)C2C(c2cccs2)N1C (stereo not given) | 0.935 | 0.891 (inactive) | -0.0044 | -0.146 | 0.76 | 0.784 | 1.08 | 0.47 | -0.125 | 1.18
15 | C=CCC(OC(C)=O)[C@@H]1[C@@H](N(Cc2ccc(-c3cccc(C(F)(F)F)c3)o2)C(=O)Cc2ccc(F)cc2)c2cc(OCCCO)ccc2N1C(=O)c1ccc2ccccc2c1 (stereo not given in full) | -0.229 | -0.0127 (inactive) | -0.0813 | -0.117 | -0.351 | 0.0261 | -0.211 | -0.749 | -0.0715 | -1.35
16 | COC(=O)[C@@H]1N=C(c2ccc(OCCCO)cc2)O[C@@H]1c1ccccc1CN=[N+]=[N-] | 0.273 | 0.443 (inactive) | 0.181 | -0.0162 | 0.552 | 1.18 | -0.0169 | 0.513 | -0.689 | 0.116
17 | CCCC[C@@H](O)C1=C(COC)Cn2c(=O)n(-c3ccccc3)c(=O)n2[C@H]1CO | -0.0338 | 0.0894 (inactive) | -0.0967 | -0.166 | -0.469 | -0.162 | 0.0924 | -0.532 | -0.0073 | -0.698
18 | COC(=O)[C@@]1(CCC(=O)OC(C)(C)C)N=C(c2ccc(OCCCO)cc2)O[C@H]1c1ccccc1CN=[N+]=[N-] | -0.0515 | 0.69 (inactive) | -0.0984 | -0.0786 | 0.743 | 1.41 | 0.348 | -0.126 | -0.141 | 0.855
19 | C#CCN=C(N)N | -0.0077 | 0.322 (inactive) | 0.0276 | -0.0403 | 0.41 | 0.121 | 0.118 | 0.754 | 0.437 | 0.604
20 | CCCCCCc1nc(-c2ccc(OC)nc2)cc2c1[Si](C(C)C)(C(C)C)OC2 | -0.361 | 0.582 (inactive) | -0.0858 | -0.104 | 0.445 | -0.689 | -0.293 | -0.299 | -0.0659 | 0.502
21 | CC(=O)c1ccc(C(O)C2C=CC3C(=O)N(C)C(=O)C3N2NC(=O)OC(C)(C)C)cc1 (stereo not given) | 1 | -0.331 (inactive) | 0.103 | 0.119 | 0.885 | 2.61 | 0.366 | 1.29 | -0.971 | 1.17
22 | COC(=O)[C@@]1(Cc2ccc(OC)cc2)[C@H]2c3cc(C(=O)N4CCCC4)n(CCc4ccc(OC)c(Br)c4)c3C[C@H]2CN1C(=O)c1ccccc1 | 1.01 | -0.004 (inactive) | 0.0305 | 0.162 | 0.895 | 2.78 | 1.11 | 0.251 | 0.257 | -0.234
23 | CC(C)CNC(=O)[C@@]1(C)c2ccccc2C(=O)N(Cc2cc(F)cc(C(F)(F)F)c2)[C@H]1c1ccc(CO)cc1 | 0.621 | -0.17 (inactive) | -0.0044 | -0.046 | 0.284 | 1.2 | 0.615 | 1.17 | 0.443 | 0.771
24 | COC(=O)[C@@]1(Cc2ccccc2)[C@H]2c3cc(C(=O)N4CCCC4)n(Cc4ccc(C(F)(F)F)nc4)c3C[C@H]2CN1C(=O)c1ccccc1 | 0.958 | -0.296 (inactive) | 0.843 | 0.292 | 0.478 | 3.1 | 0.232 | 1.31 | -0.873 | 1.16
25 | CCCCC(=C=CC[C@@H](O)c1ccc(OCCO)cc1)C[C@@H](O)c1ccccn1 | 0.681 | 0.111 (inactive) | 0.0557 | -0.0785 | 0.326 | -0.0207 | 0.209 | 1.15 | 0.102 | 0.223
26 | COCCOC(=O)N1C(=O)[C@@]2(c3cc(C#CCC(C(=O)OC)C(=O)OC)ccc31)[C@H](c1ccc(OCCO)cc1)N1[C@H](c3ccccc3)[C@H](c3ccccc3)OC(=O)[C@H]1[C@@H]2C(=O)N1CCCCCCC1 | 0.256 | 2.32 (inactive) | 1.77 | 0.597 | 0.604 | 3.41 | 0.986 | 1.3 | 1.3 | 1.1
27 | COCCCN1C(=O)[C@@]2(Cc3ccccc31)c1ccccc1C(=O)N(Cc1ccccc1OC)[C@H]2c1ccc(CO)cc1 | 0.345 | 0.449 (inactive) | -0.147 | -0.101 | 0.799 | 0.374 | 1.34 | -0.0726 | -1.21 | 0.254
28 | CC1CC/C=C\[C@H]2OC34C=CCN(c5ccc(Cl)cc5)C(=O)[C@H]3N(CCCO)C(=O)[C@]4(C)C2C(=O)O1 (stereo not given in full) | 0.784 | 0.182 (inactive) | -0.235 | -0.18 | 0.931 | -0.42 | 0.569 | -0.38 | -1.39 | -0.749
29 | COc1ccc([Si](C)(C)[C@@H]2[C@@H](CC(=O)N(CCO)Cc3ccccc3)O[C@]3(C(=O)N(Cc4ccc(N5CCC5=O)cc4)c4ccccc43)[C@H]2C)cc1 | 0.212 | -0.272 (inactive) | -0.178 | -0.218 | -0.23 | 0.711 | -0.161 | 0.0201 | 0.508 | 0.783
30 | COCCOC(=O)N1C(=O)[C@@]2(c3ccccc31)[C@H](c1ccc(OCCO)cc1)N1[C@H](c3ccccc3)[C@H](c3ccccc3)OC(=O)[C@H]1[C@@H]2C(=O)N1CCN(c2ncccn2)CC1 | 0.0718 | -0.216 (inactive) | 0.146 | 0.0248 | 0.351 | 1.78 | 0.282 | 1.3 | 0.756 | 1.1
